From PubChem BioAssay
The full list was thinned out, with hits kept by preference.
CHX counter: affects cycloheximide protein synthesis inhibition readout, counter-screen; cell reporter, cycloheximide protein synthesis inhibition counterscreen; max response, %; 300,000 compounds, 12% hits; AID 2314; in the data active = max response mostly above about 13%, no sharp cut-off; inactive = mostly below about 14%; also: read at 38.3 µM for the half of the compounds with a filed dose; 0% is about no effect
TbPYK inhibitor: inhibitors of Trypanosoma brucei pyruvate kinase. Potency, µM (doses to about 76.8 µM), without a hit: at the top dose activity, negative = inhibition, most hits filed as inhibitors. Q57TT1. 410,000 compounds, 0.12% hits. AID 624173. TbPYK enzyme, Kinase-Glo Plus ATP luminescence, 45 min; also: potency is read from the fitted curve at half-maximal effect; % is scaled to controls: 0 for no effect and ±100 for the full control effect; nearly all actives have a fitted effect of over 50% in size
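ADP (130 uM final) triggers the TbPYK reaction after compound addition; incubation is 45 min at room temperature. Kinase-Glo Plus is then added and luminescence imaged. Normalized data are fitted to concentration-effect curves.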
Shiga inhibitor: Shiga toxin inhibition; Vero cells, Shiga toxin protein synthesis inhibition reporter; inhibition, % at 38.7 µM; 290,000 compounds, 9.2% hits; AID 2315; in the data active = inhibition mostly above about 28%, no sharp cut-off; inactive = mostly below about 43%; also: 0% is about no effect
Giardia FBPA inh-1: inhibitors of Giardia lamblia fructose-1,6-bisphosphate aldolase. A8B2U2. purified Giardia FBPA. Potency, µM (top dose mostly 59.6 µM), for the others: at the top dose activity, negative = inhibition, actives largely listed as inhibitors. 290,000 compounds, 0.71% hits. AID 2451; also: potency is read from the fitted curve at half-maximal effect; % is scaled to controls: 0 for no effect and ±100 for the full control effect; nearly all actives have a fitted effect of over 55% in size
Target sequence (A8B2U2 whole entry, looked up): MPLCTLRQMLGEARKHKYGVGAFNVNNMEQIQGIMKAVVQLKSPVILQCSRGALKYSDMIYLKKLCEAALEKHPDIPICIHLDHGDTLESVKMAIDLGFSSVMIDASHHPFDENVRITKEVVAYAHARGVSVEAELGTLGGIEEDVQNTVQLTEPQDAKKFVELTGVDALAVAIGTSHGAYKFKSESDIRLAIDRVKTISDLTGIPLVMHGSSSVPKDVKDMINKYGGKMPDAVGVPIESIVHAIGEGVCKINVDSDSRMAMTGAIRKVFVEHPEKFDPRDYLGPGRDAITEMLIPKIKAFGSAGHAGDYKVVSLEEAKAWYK
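Giardia FBPA (40 nM reagent) was preincubated 10 min at RT with compound (up to 57.5 uM final), then substrate plus GAPDH/TPI/NAD/arsenate coupling system with diaphorase/resazurin was added; resorufin fluorescence (525/598 nm) was read after 20 min.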
RE007 growth inh: less growth of the S. pombe RE007 Vpr strain; 360,000 compounds, 0.21% hits; S. pombe RE007 Vpr strain, BacTiter-Glo ATP luminescence, 24 h; Potency, µM (top dose mostly 92.2 µM), inactives show at the top dose activity change, negative = less growth, hits mostly inhibitors; active = well fitted falling curve with a large enough effect; inconclusive = small, poorly fitted or top-dose-only effect; inactive = no such curve, though single readings can be large or run the other way; also: potency is read from the fitted curve at half-maximal effect; % is scaled to controls: 0 for no effect and ±100 for the full control effect; nearly all actives have a fitted effect of over 50% in size
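Fission yeast RE007 carrying one integrated HIV-1 vpr copy, seeded at OD 0.01 in PMG+AL medium with 23 nL pinned compound. Grown 24 h at 30 degrees; viability read by BacTiter-Glo luminescence after 5 min.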
LmPK inhibitor: inhibitors of Leishmania mexicana pyruvate kinase | Q27686 | purified LmPK, Kinase-Glo ATP luminescence, 1 h | Potency, µM (highest dose often 57.5 µM), for the others: at the top dose activity change, negative = inhibition, actives largely listed as inhibitors | 290,000 compounds, 0.37% hits; also: potency is read from the fitted curve at half-maximal effect; % is scaled to controls: 0 for no effect and ±100 for the full control effect
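Screened at intermediate enzyme activity to detect both inhibitors and activators: LmPK at 0.1 nM, with a 0.5 nM enzyme column as activation reference. PEP 0.5 mM, ADP 0.1 mM; ATP detected by luminescence after 1 h.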
Giardia growth: Giardia lamblia growth inhibition | shares compounds with Giardia FBPA inh-1 | Giardia lamblia trophozoite growth inhibition | Potency, µM (highest dose often 57.5 µM), inactives show at the top dose activity change, negative = inhibition, hits mostly inhibitors | 1,500 compounds, 5% hits | AID 2785;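 also: potency is read from the fitted curve at half-maximal effect; trophozoites exposed to compound for 48 h at 37 °C; % is scaled to controls: 0 for no effect and ±100 for the full control effect; nearly all actives have a fitted effect of over 70% in size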
Mammal cell tox: toxic to mammalian cells in Giardia aldolase counter-screen; 1,500 compounds, 4% hits; mammalian cell viability counter-screen, qHTS; Potency, µM (series often up to 57.5 µM), inactives show top-dose viability change, negative = toxicity, hits mostly inhibitors; shares compounds with Giardia FBPA inh-1;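 also: Chinese hamster ovary cells used as mammalian cytotoxicity surrogate; viability measured as cellular ATP by luminescence; potency is read from the fitted curve at half-maximal effect; compound exposure lasted 48 h before reading; % is scaled to controls: 0 for no effect and ±100 for the full control effect; nearly all actives have a fitted effect of over 60% in size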
Giardia FBPA inh-2: confirmation of Giardia fructose-bisphosphate aldolase inhibitors; purified Giardia aldolase enzyme activity, qHTS; Potency, µM (top dose mostly 57.5 µM), for inactives: at the highest dose activity change, negative = inhibition, most hits filed as inhibitors; shares compounds with Giardia FBPA inh-1; 1,500 compounds, 5% hits; also: potency is read from the fitted curve at half-maximal effect; % is scaled to controls: 0 for no effect and ±100 for the full control effect; nearly all actives have a fitted effect of over 45% in size
Rabbit FBPA inh: rabbit FBP aldolase inhibition by Giardia aldolase hits. Potency, µM (doses to about 57.5 µM), for the others: top-dose activity, negative = inhibition, usual class: inhibitors. 1,500 compounds, 4% hits. Rabbit muscle FBPA enzyme inhibition, selectivity counter-screen. shares compounds with Giardia FBPA inh-1; also: potency is read from the fitted curve at half-maximal effect; % is scaled to controls: 0 for no effect and ±100 for the full control effect; nearly all actives have a fitted effect of over 60% in size
GAPDH coupling: counter-screen for Giardia aldolase inhibitors: GAPDH coupling enzyme; 1,500 compounds, 6% hits; shares compounds with Giardia FBPA inh-1; GAPDH coupling enzyme counterscreen, biochemical, qHTS; Potency, µM (doses to about 57.5 µM), for the others: at the top dose activity change, negative = inhibition, hits mostly inhibitors; also: potency is read from the fitted curve at half-maximal effect; % is scaled to controls: 0 for no effect and ±100 for the full control effect; nearly all actives have a fitted effect of over 55% in size
* = called active by the depositor; [ ] = remark or other dose. Unless noted, calls follow the shape of the dose curve; as a rule, active = well fitted curve in the direction sought with a large enough effect; inconclusive = small, poorly fitted or top-dose-only effect, or another doubt; inactive = no such curve, though single readings can be large; an effect the other way counts as inactive or inconclusive.

Results for COc1cccc(COCC(O)Cn2cnc3cc(C)c(C)cc32)c1 (stereo not given) ?
CHX counter: 2.0; TbPYK inhibitor: 22.5%; Shiga inhibitor: -6.9; Giardia FBPA inh-1: 19.9µM*; RE007 growth inh: 9.0%; LmPK inhibitor: -3.0%; Giardia growth: 0.5%[10.4 µM]; Mammal cell tox: 10.4%; Giardia FBPA inh-2: -2.9%; Rabbit FBPA inh: -7.7%; GAPDH coupling: -8.3%

How did COc1ccc(NC(=O)N2CCc3c(sc4c3CCCC4)C2c2ccccc2OC)cc1 (stereo not given) do in these assays?
TbPYK inhibitor: 2.2%

How did Cc1cc(C)nc(N/N=C/c2ccccc2OCC(=O)O)n1 do in these assays?
CHX counter: -4.0; TbPYK inhibitor: -3.8%; Shiga inhibitor: -2.6; Giardia FBPA inh-1: 5.01µM*; RE007 growth inh: -2.4%; LmPK inhibitor: 0.2%; Giardia growth: 9.7%[38.3 µM]; Mammal cell tox: -3.5%; Giardia FBPA inh-2: -1.4%; Rabbit FBPA inh: -2.0%; GAPDH coupling: -14.1%

How did O=C(CSc1n[nH]c(-c2cccnc2)n1)Nc1ccc(Br)cc1 do in these assays?
CHX counter: -3.0; TbPYK inhibitor: 13.6%; Shiga inhibitor: -7.2; Giardia FBPA inh-1: 14.1µM*; RE007 growth inh: -2.6%; LmPK inhibitor: 4.1%; Giardia growth: inconclusive; Mammal cell tox: 25.4%; Giardia FBPA inh-2: 13.4%; Rabbit FBPA inh: 5.7%; GAPDH coupling: 24.1%

How did N#Cc1c(C#N)c(O)c2ccccc2c1O do in these assays?
CHX counter: 9.7; TbPYK inhibitor: inconclusive; Shiga inhibitor: -6.0; Giardia FBPA inh-1: 19.9µM*; RE007 growth inh: -14.0%; LmPK inhibitor: -4.0%; Giardia growth: inconclusive; Mammal cell tox: -7.4%; Giardia FBPA inh-2: inconclusive; Rabbit FBPA inh: inconclusive; GAPDH coupling: inconclusive

Results for CCc1noc(C)c1C(=O)NCCN1C(=O)S/C(=C\c2ccc(OC)cc2)C1=O ?
TbPYK inhibitor: -13.5%; RE007 growth inh: -22.9%

What do the screens show for `CCOc1ccc(-c2nc3c(c(SCC(=O)N4CCCCC4)n2)Cc2cccc(OC)c2O3)cc1`?
TbPYK inhibitor: -5.2%

Results for Clc1cccc(CN2CCN(Cc3ccco3)CC2)c1 ?
CHX counter: 7.8; TbPYK inhibitor: 8.0%; Shiga inhibitor: -0.9; Giardia FBPA inh-1: 14.1µM*; RE007 growth inh: 2.9%; LmPK inhibitor: -3.3%; Giardia growth: -17.1%; Mammal cell tox: -9.5%; Giardia FBPA inh-2: -0.8%; Rabbit FBPA inh: -3.3%; GAPDH coupling: 1.6%

How did COc1cccc(/C=C/C(=O)c2ccc(NC3=NCCCS3)cc2)c1 do in these assays?
CHX counter: 17.8; TbPYK inhibitor: -8.8%; Shiga inhibitor: 53.7; Giardia FBPA inh-1: -1.0%; RE007 growth inh: -28.6%; LmPK inhibitor: -16.3%
